Source: PubChem BioAssay (NCATS)
Records with an inconclusive call do not appear. Activity calls are given as the source filed them. Unless noted, calls come from the whole dose curve; as a rule, active = well fitted curve in the direction sought with a large enough effect; inconclusive = small, poorly fitted or top-dose-only effect, or another doubt; inactive = no such curve, though single readings can be large; an effect the other way counts as inactive or inconclusive.

Columns and labels:
[1] = AP1 Signaling Pathway (AID 357; active = well fitted curve in either direction with a large enough effect, not every such curve was filed as active;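 note: ME-180 reporter cells stimulated with EGF at its EC50 level; % is set by controls: 0 for no effect and ±100 for the full control effect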)
How it was run: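 A ratiometric CCF4 readout (405 nm excitation; 460 and 530 nm emission) quantified AP-1-driven beta-lactamase in ME-180 cells after 5 h with compound and EC50 EGF; AC50 values were derived for activators and inhibitors.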

[2] = NFAT Signaling Pathway (AID 444; active = well fitted curve in either direction with a large enough effect, not every such curve was filed as active;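 note: carbachol stimulus at about its EC50 of 1 µM final; % is set by controls: 0 for no effect and ±100 for the full control effect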); conditions: Jurkat NFAT-bla M1, carbachol, beta-lactamase ratio, 5 h; at 17.2 µM (top of the series) unless noted
How it was run: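 Jurkat cells with NFAT-driven β-lactamase reporter and co-expressed M1 receptor, stimulated with carbachol (final 1 uM, ~EC50), compound titration, 5 h at 37 °C. CCF4 loaded 1 h at RT; 460/530 nm ratio gave %activity and AC50.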

[3] = Stat Signaling Pathway (AID 446; active = well fitted curve in either direction with a large enough effect, not every such curve was filed as active;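 note: ME-180 cervical cancer cells given 40 pM IL-6 alongside compound; SIE-controlled beta-lactamase reporter measured as 460/530 nm FRET emission ratio; % is set by controls: 0 for no effect and ±100 for the full control effect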)
How it was run: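 FRET read-out (405 nm excitation, 460/530 nm emission) of a beta-lactamase reporter under a STAT-inducible element in ME-180 cervical carcinoma cells. Cells with compound receive 40 pM IL-6 for 5 h. Values are normalised to AC90 stimulation and AC90 JAK-inhibitor controls.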

[4] = molecular target: Glucocorticoid receptor (Homo sapiens) (UniProt P04150); test: GR-GFP Redistribution (AID 450;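 active = compounds whose dose series gives a full or clear partial fitted curve of increased nuclear translocation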; note: potency is the fitted concentration of half-maximal effect); conditions: U2OS GR-GFP nuclear translocation, laser cytometry, 2 h
[5] = molecular target: Glucocorticoid receptor (Homo sapiens) (UniProt P04150); test: GR-EFC Redistribution (AID 451; calls by dose curve; note: potency is the fitted concentration of half-maximal effect); conditions: CHO-K1 GR-EFC translocation, beta-gal luminescence, 2 h
How it was run: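 CHO-K1 cells expressing nuclear EA and GR-ED fragments of b-gal; compounds titrated up to 46 uM final, 2 h at 37 C. GR nuclear translocation read as complemented b-gal luminescence after 1 h RT detection.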

[6] = molecular target: Mitogen-activated protein kinase 10 (Mus musculus) (UniProt Q61831); test: JNK3 AlphaScreen Assay (AID 530; active = well fitted curve in either direction with a large enough effect, not every such curve was filed as active;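 note: kinase came from lysate of stimulated human HepG2 cells; signal reports phosphorylation of biotinylated GST-cJun 1-79 at Ser73 with 10 µM ATP; % is set by controls: 0 for no effect and ±100 for the full control effect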)
How it was run: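 HepG2 lysate (IL-1b/TNFa pre-activated) + biotin-GST-cJun 1-79 + anti-pSer73 cJun; cpd titration, 15 min RT; ATP 10 uM start; Tris pH 7.6, MgCl2, DTT, vanadate; beads in EDTA buffer; AlphaScreen.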

[7] = molecular target: 3',5'-cyclic-AMP phosphodiesterase 4B (Homo sapiens) (UniProt Q07343); test: qHTS Assay for Inhibitors of PDE-IV (AID 607; active = well fitted activation curve with a large enough effect in the main read-out, with a control signal flat, not every such curve was filed as active; note: % of control where 0% means no effect)
How it was run: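 Cell-based read-out of cAMP via a modified cyclic nucleotide-gated channel and membrane potential dye (535/590 nm) in HEK293 cells expressing PDE4 endogenously. Compounds tested up to 22.9 uM final; 100 uM RO 20-1724 reference.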

[8] = qHTS Assay for Lipid Storage Modulators (AID 1519; calls by dose curve); conditions: Drosophila S3 cells, BODIPY lipid droplet/cell ratio, laser cytometry, cells loaded with oleic acid; for activity change, negative = inhibition: at 25.7 µM (top of the series)
How it was run: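 Cells seeded at 5,000 per well were treated with compounds over a concentration series and loaded with oleic acid (400 uM, as added). Lipid droplet fluorescence (488 nm excitation, 500-530 nm channel) was read by laser-scanning cytometry and normalized to 20 uM Triacsin C.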

[9] = molecular target: Ubiquitin carboxyl-terminal hydrolase 1 (Homo sapiens) (UniProt O94782); test: Inhibitors of USP1/UAF1: Pilot qHTS (AID 504865);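 note: rhodamine fluorescence freed from ubiquitin-rhodamine substrate followed over time; top concentration of the series differs between compounds; % is set by controls: 0 for no effect and ±100 for the full control effect; nearly all actives have a fitted effect of over 35% in size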
How it was run: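 Deubiquitinase activity followed as kinetic rhodamine fluorescence release from 150 nM Ub-Rho. 1 nM USP1/UAF1 with compound, after 15 min room-temperature preincubation, in HEPES pH 7.8 buffer containing TCEP, EDTA, BSA and Tween-20.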

[10] = molecular target: ATP-dependent 6-phosphofructokinase (Trypanosoma brucei brucei) (UniProt O15648); test: qHTS Assay to Find Inhibitors of T. brucei phosphofructokinase: hit validation (AID 492961)
How it was run: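 Compounds titrated; %activity normalized to 0x and 1x enzyme controls, curve-fitted. Readout: ADP-Glo luminescence after 45 min room-temperature reaction of 1.25 nM PFK, 0.1 mM ATP, 0.5 mM F6P, pH 8.0.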

[11] = molecular target: Luciferin 4-monooxygenase (Photinus pyralis) (UniProt P08659); test: Biochemical firefly luciferase enzyme assay for NPC (AID 624030);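 note: purified P. pyralis luciferase at 10 nM with luciferin and ATP substrate; 0% = DMSO and -100% = full luciferase inhibition by PTC124 control; nearly all actives have a fitted effect of over 70% in size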
How it was run: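 Purified P. pyralis luciferase at 10 nM in 50 mM Tris Acetate (final), luminescence read within 5 minutes of enzyme addition to compounds. Activity normalised to PTC124 versus DMSO; concentration-response curves classed by r2, magnitude and activity.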

[12] = qHTS profiling for inhibitors of Plasmodium falciparum proliferation (AID 504749); note: potency is the fitted concentration of half-maximal effect;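 for activity, negative = inhibition: 0% = DMSO vehicle and full inhibition = artemisinin control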; for all read-outs here: nearly all actives have a fitted effect of over 60% in size; conditions: P. falciparum in erythrocytes, SYBR Green DNA, 72 h; for activity, negative = inhibition: at 12.8 µM (top of the series)
How it was run: (§1)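 SYBR Green fluorescence (ex 485 nm, em 535 nm) reports parasite DNA after 72 h compound exposure of infected red cells at 0.3% parasitemia, 2.5% hematocrit; signal normalized to 0.29 uM artemisinin and vehicle wells.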

[13] = system: C2A; test: as above; conditions: P. falciparum in erythrocytes, SYBR Green DNA, 72 h; series mostly up to 12.8 µM
How it was run: as §1

[14] = system: CP238; test: as above; conditions: P. falciparum in erythrocytes, SYBR Green DNA, 72 h; series mostly up to 12.8 µM
How it was run: as §1

[15] = system: CP252; test: as above; conditions: P. falciparum in erythrocytes, SYBR Green DNA, 72 h; series mostly up to 12.8 µM
How it was run: as §1

[16] = system: DIV14; test: as above; conditions: P. falciparum in erythrocytes, SYBR Green DNA, 72 h; series mostly up to 12.8 µM
How it was run: as §1

[17] = system: JCK; test: as above; conditions: P. falciparum in erythrocytes, SYBR Green DNA, 72 h; series mostly up to 12.8 µM
How it was run: as §1

[18] = system: N140; test: as above; conditions: P. falciparum in erythrocytes, SYBR Green DNA, 72 h; series mostly up to 12.8 µM
How it was run: as §1

[19] = system: SC27B; test: as above; conditions: P. falciparum in erythrocytes, SYBR Green DNA, 72 h; series mostly up to 12.8 µM
How it was run: as §1

[20] = system: W2; test: as above; conditions: P. falciparum in erythrocytes, SYBR Green DNA, 72 h; series mostly up to 12.8 µM
How it was run: as §1

[21] = measured here: cell count channel max response
[22] = measured here: lipid channel max response

Chain of ATP-dependent 6-phosphofructokinase (Trypanosoma brucei brucei) (O15648 whole entry, looked up): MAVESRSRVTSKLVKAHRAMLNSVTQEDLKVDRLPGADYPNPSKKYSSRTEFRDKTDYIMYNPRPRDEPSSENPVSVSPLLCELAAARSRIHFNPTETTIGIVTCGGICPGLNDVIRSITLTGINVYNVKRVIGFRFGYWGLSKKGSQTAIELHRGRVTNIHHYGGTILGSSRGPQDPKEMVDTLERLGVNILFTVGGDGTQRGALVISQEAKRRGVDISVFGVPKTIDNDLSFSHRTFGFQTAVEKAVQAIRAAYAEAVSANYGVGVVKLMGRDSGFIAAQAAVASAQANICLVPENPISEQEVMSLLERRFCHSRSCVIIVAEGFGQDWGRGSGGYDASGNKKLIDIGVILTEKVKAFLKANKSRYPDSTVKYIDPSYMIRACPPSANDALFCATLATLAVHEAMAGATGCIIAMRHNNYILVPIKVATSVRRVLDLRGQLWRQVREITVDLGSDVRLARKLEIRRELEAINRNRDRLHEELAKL
Chain of 3',5'-cyclic-AMP phosphodiesterase 4B (Homo sapiens) (Q07343 whole entry, looked up): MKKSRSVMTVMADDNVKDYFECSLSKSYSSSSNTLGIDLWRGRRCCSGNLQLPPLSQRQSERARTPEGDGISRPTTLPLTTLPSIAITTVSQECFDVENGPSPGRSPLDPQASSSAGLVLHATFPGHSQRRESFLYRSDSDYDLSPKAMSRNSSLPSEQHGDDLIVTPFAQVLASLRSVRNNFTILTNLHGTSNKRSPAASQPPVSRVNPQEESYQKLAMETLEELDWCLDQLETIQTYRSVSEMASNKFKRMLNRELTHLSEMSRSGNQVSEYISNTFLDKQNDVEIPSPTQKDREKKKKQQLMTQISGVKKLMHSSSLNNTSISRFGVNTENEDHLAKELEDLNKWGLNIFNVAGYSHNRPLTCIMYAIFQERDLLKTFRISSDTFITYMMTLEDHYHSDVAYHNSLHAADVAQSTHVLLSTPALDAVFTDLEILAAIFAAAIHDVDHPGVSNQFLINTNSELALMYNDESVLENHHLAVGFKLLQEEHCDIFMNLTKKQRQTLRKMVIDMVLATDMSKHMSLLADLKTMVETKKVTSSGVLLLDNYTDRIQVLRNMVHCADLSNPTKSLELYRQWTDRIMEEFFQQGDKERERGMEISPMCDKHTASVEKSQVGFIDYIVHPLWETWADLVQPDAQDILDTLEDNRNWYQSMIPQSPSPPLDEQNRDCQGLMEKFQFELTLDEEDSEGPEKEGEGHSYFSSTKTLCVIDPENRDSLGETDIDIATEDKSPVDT
Chain of Luciferin 4-monooxygenase (Photinus pyralis) (P08659 whole entry, looked up): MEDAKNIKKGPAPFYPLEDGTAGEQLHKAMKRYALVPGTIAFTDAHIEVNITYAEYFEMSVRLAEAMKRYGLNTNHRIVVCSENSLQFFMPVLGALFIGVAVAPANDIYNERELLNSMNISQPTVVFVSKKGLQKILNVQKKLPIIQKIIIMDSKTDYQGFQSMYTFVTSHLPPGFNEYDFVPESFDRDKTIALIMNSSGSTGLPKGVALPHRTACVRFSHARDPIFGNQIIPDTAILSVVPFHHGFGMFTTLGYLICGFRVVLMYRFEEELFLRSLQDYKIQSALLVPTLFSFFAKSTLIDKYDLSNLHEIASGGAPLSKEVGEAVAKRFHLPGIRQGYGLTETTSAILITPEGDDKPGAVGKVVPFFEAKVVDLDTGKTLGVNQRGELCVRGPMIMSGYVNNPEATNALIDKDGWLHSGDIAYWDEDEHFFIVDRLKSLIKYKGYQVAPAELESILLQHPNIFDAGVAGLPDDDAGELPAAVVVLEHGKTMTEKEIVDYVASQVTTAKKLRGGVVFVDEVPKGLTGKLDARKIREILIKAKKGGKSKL
Chain of Ubiquitin carboxyl-terminal hydrolase 1 (Homo sapiens) (O94782 whole entry, looked up): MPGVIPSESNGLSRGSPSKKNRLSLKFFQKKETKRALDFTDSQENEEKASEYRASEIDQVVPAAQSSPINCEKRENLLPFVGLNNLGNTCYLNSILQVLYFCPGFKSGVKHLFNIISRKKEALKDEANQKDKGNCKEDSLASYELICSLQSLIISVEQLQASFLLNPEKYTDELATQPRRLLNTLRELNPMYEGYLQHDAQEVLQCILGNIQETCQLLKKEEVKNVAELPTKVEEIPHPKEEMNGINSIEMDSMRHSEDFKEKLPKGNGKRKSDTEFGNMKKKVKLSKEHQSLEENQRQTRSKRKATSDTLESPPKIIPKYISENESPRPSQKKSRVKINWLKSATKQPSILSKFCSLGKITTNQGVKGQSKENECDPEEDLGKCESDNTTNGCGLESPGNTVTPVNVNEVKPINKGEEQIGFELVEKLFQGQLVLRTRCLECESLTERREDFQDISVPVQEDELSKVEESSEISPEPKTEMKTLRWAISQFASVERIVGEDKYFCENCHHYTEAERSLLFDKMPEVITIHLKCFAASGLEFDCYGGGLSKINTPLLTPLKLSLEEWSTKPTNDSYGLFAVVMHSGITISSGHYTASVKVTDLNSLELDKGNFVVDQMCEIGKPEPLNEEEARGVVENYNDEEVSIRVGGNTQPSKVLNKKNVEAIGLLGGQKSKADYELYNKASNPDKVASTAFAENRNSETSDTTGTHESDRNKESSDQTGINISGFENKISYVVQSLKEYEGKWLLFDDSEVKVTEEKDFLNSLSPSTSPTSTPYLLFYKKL
Chain of Glucocorticoid receptor (Homo sapiens) (P04150 whole entry, looked up, the tested form may be a part): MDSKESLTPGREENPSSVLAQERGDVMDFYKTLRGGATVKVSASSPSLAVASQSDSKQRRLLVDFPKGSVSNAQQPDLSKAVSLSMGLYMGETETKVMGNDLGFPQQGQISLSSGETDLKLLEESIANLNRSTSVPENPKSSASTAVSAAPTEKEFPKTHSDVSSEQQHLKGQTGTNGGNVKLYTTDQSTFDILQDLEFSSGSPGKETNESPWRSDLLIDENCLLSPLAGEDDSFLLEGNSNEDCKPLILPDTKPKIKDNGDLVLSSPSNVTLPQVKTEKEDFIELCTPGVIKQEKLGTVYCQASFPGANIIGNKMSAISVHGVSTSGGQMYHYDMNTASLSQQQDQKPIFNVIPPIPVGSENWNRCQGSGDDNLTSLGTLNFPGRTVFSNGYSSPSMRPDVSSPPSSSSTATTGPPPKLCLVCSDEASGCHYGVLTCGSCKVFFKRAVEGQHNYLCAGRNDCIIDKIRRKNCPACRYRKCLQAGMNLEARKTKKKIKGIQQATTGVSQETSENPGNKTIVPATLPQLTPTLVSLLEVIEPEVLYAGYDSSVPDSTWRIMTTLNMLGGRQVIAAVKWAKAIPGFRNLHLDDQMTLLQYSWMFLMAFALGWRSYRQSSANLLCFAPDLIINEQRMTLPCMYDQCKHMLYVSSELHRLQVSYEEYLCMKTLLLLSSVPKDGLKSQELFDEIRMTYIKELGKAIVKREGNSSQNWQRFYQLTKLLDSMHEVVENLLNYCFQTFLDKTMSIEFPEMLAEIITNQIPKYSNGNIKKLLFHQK

S=C(NC1CCCCC1)N1CCC([C@H]2C=NC=N2)CC1
2.69%: max response [8, 22]
-0.275%: max response [8, 21]
inactive: outcome [1] | activity change, negative = inhibition [2] -11% | outcome [3] | Potency [4] > 20.6 µM | Potency [5] > 20.6 µM | Potency [6] | outcome [7] | activity change, negative = inhibition [8] 2.27% | Potency [9]

CC(C)(C)NC(=O)[C@@H]1CC[C@@H]2[C@@H]3CC[C@@H]4NC(=O)C=C[C@@]4(C)[C@H]3CC[C@]21C
inactive: outcome [1] | activity change, negative = inhibition [2] 3.14% | outcome [3] | Potency [4] > 20.6 µM | Potency [5] > 20.6 µM | Potency [6] | outcome [7] | activity change, negative = inhibition [8] -1.87% | outcome [10] | Potency [9] | Potency [11] | activity, negative = inhibition ([12]; parasite line A) 6.77% | activity, negative = inhibition ([12]; parasite line B) -2.48% | Potency [13] | Potency [14] | Potency [15] | Potency [16] | Potency [17] | Potency [18] | Potency [19] | Potency [20]
-13.3%: max response [8, 22]
-11.6%: max response [8, 21]

O=c1cc(-c2ccc(O)cc2)oc2c([C@H]3O[C@@H](CO)[C@@H](O)[C@@H](O)[C@@H]3O)c(O)cc(O)c12
-1.3%: max response [8, 21]
1.02%: max response [8, 22]
inactive: outcome [1] | activity change, negative = inhibition [2] 2.91% | outcome [3] | Potency [4] > 20.6 µM | Potency [5] > 20.6 µM | Potency [6] | outcome [7] | activity change, negative = inhibition [8] -1.45% | Potency [9]

CC1=CC(=O)C2=C(C)CC[C@@H]3[C@@H](OC(=O)[C@H]3C)[C@H]12
-14.8%: max response [8, 22]
inactive: outcome [1] | activity change, negative = inhibition [2] -23.2% | outcome [3] | Potency [4] > 20.6 µM | Potency [5] > 20.6 µM | outcome [7] | activity change, negative = inhibition [8] 0.93% | Potency [9]
-15.8%: max response [8, 21]

O=C1CN(/N=C\c2ccc([N+](=O)[O-])o2)C(=O)N1
3.28%: max response [8, 21]
inactive: outcome [1] | activity change, negative = inhibition [2] -2.23% | outcome [3] | Potency [4] > 20.6 µM | Potency [5] > 20.6 µM | outcome [7] | activity change, negative = inhibition [8] 1.21% | Potency [9]
0.924%: max response [8, 22]

CC[C@H](CC[C@H](C)[C@@H]1CC[C@@H]2[C@H]3CC=C4C[C@@H](O)CC[C@]4(C)[C@H]3CC[C@]21C)C(C)C
-14.8%: max response [8, 21]
inactive: outcome [1] | activity change, negative = inhibition [2] -3.85% | outcome [3] | Potency [4] > 20.6 µM | Potency [5] > 20.6 µM | Potency [6] | outcome [7] | activity change, negative = inhibition [8] 2.08% | Potency [9]
-14.7%: max response [8, 22]

COc1cc(OC)c2c(c1Cl)O[C@@]1(C2=O)[C@H](C)CC(=O)C[C@@H]1OC
inactive: outcome [1] | activity change, negative = inhibition [2] -1.63% | outcome [3] | Potency [4] > 20.6 µM | Potency [5] > 20.6 µM | activity change, negative = inhibition [8] -1.85% | Potency [9]
-13.8%: max response [8, 21]
-15.1%: max response [8, 22]

CO[C@H]1[C@H](O[C@H]2O[C@@H](C)[C@@H](O[C@@H]3C[C@](C)(O)[C@H](O)[C@H](C)O3)[C@@H](N(C)C)[C@@H]2O)[C@@H](CC=O)C[C@@H](C)[C@@H](O[C@H]2CC[C@H](N(C)C)[C@H](C)O2)/C=C\C=C/C[C@@H](C)OC(=O)C[C@H]1O
-16.8%: max response [8, 22]
inactive: outcome [1] | activity change, negative = inhibition [2] 7.86% | outcome [3] | Potency [5] > 20.6 µM | outcome [7] | activity change, negative = inhibition [8] -1.68% | outcome [10] | Potency [9] | Potency [11] | activity, negative = inhibition ([12]; parasite line A) -18% | Potency [13] | Potency [14] | Potency [16] | Potency [17] | Potency [18] | Potency [19]
active: Potency [20] 3.22 µM
-9.34%: max response [8, 21]

NC[C@@H]1O[C@H](O[C@H]2[C@H](O)[C@@H](O[C@H]3[C@H](O)[C@H](N)C[C@H](N)[C@H]3O[C@@H]3O[C@H](CO)[C@@H](O)[C@H](O)[C@@H]3N)O[C@H]2CO)[C@@H](N)[C@H](O)[C@@H]1O
-14.4%: max response [8, 22]
-10.9%: max response [8, 21]
inactive: outcome [1] | activity change, negative = inhibition [2] -6.33% | outcome [3] | Potency [4] > 20.6 µM | Potency [5] > 20.6 µM | Potency [6] | outcome [7] | activity change, negative = inhibition [8] -3.71%

O=C(N/N=C\c1ccc([N+](=O)[O-])o1)c1ccc(O)cc1
-7.99%: max response [8, 21]
-11.6%: max response [8, 22]
inactive: outcome [1] | activity change, negative = inhibition [2] 1.26% | outcome [3] | Potency [4] > 20.6 µM | Potency [5] > 20.6 µM | Potency [6] | outcome [7] | activity change, negative = inhibition [8] -1.38% | outcome [10] | Potency [11]
active: Potency ([12]; parasite line A) 1.41 µM | Potency ([12]; parasite line B) 2.82 µM | Potency [13] 3.16 µM | Potency [14] 3.16 µM | Potency [15] 3.16 µM | Potency [16] 3.22 µM | Potency [17] 3.98 µM | Potency [18] 3.16 µM | Potency [19] 3.55 µM | Potency [20] 1.81 µM

CS(=O)(=O)c1ccc([C@H](O)[C@H](CF)NC(=O)C(Cl)Cl)cc1
2.55%: max response [8, 22]
inactive: outcome [1] | activity change, negative = inhibition [2] 1.9% | outcome [3] | Potency [4] > 20.6 µM | Potency [5] > 20.6 µM | outcome [7] | activity change, negative = inhibition [8] 1.06% | outcome [10] | Potency [11]
1.07%: max response [8, 21]

C=C1c2c(Cl)ccc(O)c2C(O)=C2C(=O)[C@@]3(O)C(O)=C(C(N)=O)C(=O)[C@@H](N(C)C)[C@@H]3[C@@H](O)[C@H]12
active: Potency [20] 6.42 µM
-8.74%: max response [8, 22]
-8.18%: max response [8, 21]
inactive: outcome [1] | activity change, negative = inhibition [2] -26.3% | outcome [3] | Potency [4] > 20.6 µM | Potency [5] > 20.6 µM | Potency [6] | outcome [7] | activity change, negative = inhibition [8] 1.11% | outcome [10] | Potency [11] | Potency [14] | Potency [15] | Potency [16] | Potency [17] | Potency [18]
